# Values joined by “and” are separate entries in the source; they are usually repeats but may differ in a detail not shown here. Identical values can stand only once. The source holds several records for some structures; these can differ, active in one and inactive in another. Active and inactive are the calls of the source. Rule for the calls: active = hit-call score of the fitted dose curve at least 0.9, where 1 is the maximum; inactive = score below 0.9.
# Read-out: Interleukin-1 alpha (IL1a), IL1A (gene 3552)
# Experiment: BSK_IMphg_IL1a: BioMAP Diversity Plus: IMphg Assay for Interleukin-1 alpha (IL1a) Biomarker Activity (AID 2284290)
# Conditions: primary human endothelial cells with macrophages
# Outline: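 IL-1α is quantified by ELISA at 24 h in the endothelial/macrophage IMphg co-culture, with gain of signal fitted relative to DMSO. Parallel SRB total-protein staining flags overt toxicity.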
# Sequence of E-selectin (Homo sapiens) (P16581 whole entry, looked up): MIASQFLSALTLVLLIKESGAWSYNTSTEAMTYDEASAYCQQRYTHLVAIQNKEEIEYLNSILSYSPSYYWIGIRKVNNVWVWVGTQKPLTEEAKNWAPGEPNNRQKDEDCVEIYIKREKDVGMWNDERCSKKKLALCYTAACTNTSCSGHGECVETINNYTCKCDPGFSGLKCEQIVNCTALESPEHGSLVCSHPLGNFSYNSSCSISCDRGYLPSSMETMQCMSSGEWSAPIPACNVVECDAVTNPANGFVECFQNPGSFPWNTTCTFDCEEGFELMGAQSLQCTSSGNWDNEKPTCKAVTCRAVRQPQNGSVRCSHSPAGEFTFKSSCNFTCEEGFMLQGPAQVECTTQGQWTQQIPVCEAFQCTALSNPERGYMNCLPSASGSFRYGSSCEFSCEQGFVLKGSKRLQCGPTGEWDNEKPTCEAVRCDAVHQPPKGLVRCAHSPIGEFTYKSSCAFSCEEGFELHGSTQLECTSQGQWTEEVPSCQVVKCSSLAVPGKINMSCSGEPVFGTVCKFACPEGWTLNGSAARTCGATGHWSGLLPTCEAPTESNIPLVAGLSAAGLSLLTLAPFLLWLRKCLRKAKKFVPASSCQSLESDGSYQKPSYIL
Structure (SMILES),outcome,AC50
O=C(O)C(F)(OC(F)(F)C(F)(OC(F)(F)C(F)(OC(F)(F)C(F)(F)C(F)(F)F)C(F)(F)F)C(F)(F)F)C(F)(F)F (configuration not stated),inactive,
FC(F)(F)C(F)(F)C(F)(F)C(F)(F)C(F)(F)C(F)(F)CCS,inactive,
C=C(C)C(=O)OCC(F)(F)C(F)(F)C(F)(F)C(F)(F)C(F)(F)C(F)(F)C(F)(F)F,inactive,
FC(F)(F)C(F)(F)C(F)(F)C(F)(F)CCI,inactive,
O=C(O)C(F)(F)C(F)(F)C(F)(F)F,inactive,
N=C(N)C(F)(F)C(F)(F)C(F)(F)C(F)(F)C(F)(F)C(F)(F)C(F)(F)F,inactive,
O=C(O)C(F)(OC(F)(F)C(F)(OC(F)(F)C(F)(F)C(F)(F)F)C(F)(F)F)C(F)(F)F (configuration not stated),inactive,
O=C(O)C(F)(F)C(F)(F)C(F)(F)C(F)(F)C(F)(F)C(F)(F)C(F)(F)C(F)(F)C(F)(F)C(F)(F)C(F)(F)C(F)(F)C(F)(F)F,inactive,
FC(F)(F)C(F)(F)C(F)(F)N(C(F)(F)C(F)(F)C(F)(F)F)C(F)(F)C(F)(F)C(F)(F)F,inactive,
O=C(O)C=C(C(F)(F)F)C(F)(F)F,inactive,
O=C(O)C(F)(F)C(F)(F)F,inactive,
FC(F)(I)C(F)(F)C(F)(F)C(F)(F)I,inactive,
OCC(F)(F)C(F)(F)C(F)(F)F,inactive,
FC(F)(F)C(F)(F)C(F)(F)C(F)(F)C(F)(F)C(F)(F)C(F)(F)Br,inactive,
OCC(F)(F)C(F)(F)C(F)(F)C(F)F,inactive,
OCCCC(F)(F)C(F)(F)C(F)(F)C(F)(F)C(F)(F)C(F)(F)C(F)(F)F,inactive,
O=S(=O)(OCC(F)F)C(F)(F)F,inactive,
O=S(=O)(O)C(F)(F)C(F)(F)C(F)(F)C(F)(F)C(F)(F)C(F)(F)C(F)(F)F,inactive,
OCC(F)(F)C(F)(F)C(F)(F)C(F)(F)C(F)(F)C(F)(F)F,inactive,
C=CC(=O)OCC(F)(F)C(F)(F)C(F)(F)C(F)(F)COC(=O)C=C,inactive,30 µM (active)
O=C(O)C(F)(F)C(F)(F)C(F)(F)C(F)(F)C(F)(F)C(F)(F)C(F)(F)C(F)(F)C(F)(F)C(F)F,inactive,
C=C(C)C(=O)OCC(F)(F)C(F)(F)C(F)(F)F,inactive,
FC(F)(F)C(F)(F)CNCC(F)(F)C(F)(F)F,inactive,
COC(=O)CCC(F)(F)C(F)(F)C(F)(F)C(F)(F)F,inactive,
CC(C)(C)C(=O)CC(=O)C(F)(F)C(F)(F)C(F)(F)F,inactive,
O=C(O)C(F)(F)C(F)(F)C(F)(F)C(F)(F)C(F)(F)C(F)(F)C(F)(F)C(F)(F)Cl,inactive,
OCC(F)(F)C(F)(F)C(F)(F)C(F)(F)C(F)(F)C(F)F,inactive,23.4 µM (active)

# Read-out: E-selectin (Homo sapiens) (UniProt P16581)
# Experiment: BSK_IMphg_ESelectin: BioMAP Diversity Plus: IMphg Assay for Eselectin Biomarker Activity (AID 2284291)
# Conditions: primary human endothelial cells with macrophages
# Outline: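 Analysed against DMSO baseline in the positive fitting direction, this endpoint is an ELISA read of E-selectin. It comes from human venular endothelial cells co-cultured with macrophages, sampled 24 h post-dose.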
Structure (SMILES),outcome,AC50
O=C(O)C(F)(OC(F)(F)C(F)(OC(F)(F)C(F)(OC(F)(F)C(F)(F)C(F)(F)F)C(F)(F)F)C(F)(F)F)C(F)(F)F (configuration not stated),inactive,
FC(F)(F)C(F)(F)C(F)(F)C(F)(F)C(F)(F)C(F)(F)CCS,inactive,
C=C(C)C(=O)OCC(F)(F)C(F)(F)C(F)(F)C(F)(F)C(F)(F)C(F)(F)C(F)(F)F,inactive,
FC(F)(F)C(F)(F)C(F)(F)C(F)(F)CCI,inactive,
O=C(O)C(F)(F)C(F)(F)C(F)(F)F,inactive,
N=C(N)C(F)(F)C(F)(F)C(F)(F)C(F)(F)C(F)(F)C(F)(F)C(F)(F)F,inactive,
O=C(O)C(F)(OC(F)(F)C(F)(OC(F)(F)C(F)(F)C(F)(F)F)C(F)(F)F)C(F)(F)F (configuration not stated),inactive,
O=C(O)C(F)(F)C(F)(F)C(F)(F)C(F)(F)C(F)(F)C(F)(F)C(F)(F)C(F)(F)C(F)(F)C(F)(F)C(F)(F)C(F)(F)C(F)(F)F,inactive,
FC(F)(F)C(F)(F)C(F)(F)N(C(F)(F)C(F)(F)C(F)(F)F)C(F)(F)C(F)(F)C(F)(F)F,inactive,
O=C(O)C=C(C(F)(F)F)C(F)(F)F,,20.2 µM (active) and 18 µM (active)
O=C(O)C(F)(F)C(F)(F)F,inactive,
FC(F)(I)C(F)(F)C(F)(F)C(F)(F)I,inactive,
OCC(F)(F)C(F)(F)C(F)(F)F,inactive,
FC(F)(F)C(F)(F)C(F)(F)C(F)(F)C(F)(F)C(F)(F)C(F)(F)Br,inactive,
OCC(F)(F)C(F)(F)C(F)(F)C(F)F,inactive,
OCCCC(F)(F)C(F)(F)C(F)(F)C(F)(F)C(F)(F)C(F)(F)C(F)(F)F,inactive,45.4 µM (active)
O=S(=O)(OCC(F)F)C(F)(F)F,inactive,
O=S(=O)(O)C(F)(F)C(F)(F)C(F)(F)C(F)(F)C(F)(F)C(F)(F)C(F)(F)F,inactive,
OCC(F)(F)C(F)(F)C(F)(F)C(F)(F)C(F)(F)C(F)(F)F,inactive,
C=CC(=O)OCC(F)(F)C(F)(F)C(F)(F)C(F)(F)COC(=O)C=C,,25.1 µM (active) and 31.3 µM (active)
O=C(O)C(F)(F)C(F)(F)C(F)(F)C(F)(F)C(F)(F)C(F)(F)C(F)(F)C(F)(F)C(F)(F)C(F)F,inactive,
C=C(C)C(=O)OCC(F)(F)C(F)(F)C(F)(F)F,inactive,
FC(F)(F)C(F)(F)CNCC(F)(F)C(F)(F)F,inactive,
COC(=O)CCC(F)(F)C(F)(F)C(F)(F)C(F)(F)F,inactive,
CC(C)(C)C(=O)CC(=O)C(F)(F)C(F)(F)C(F)(F)F,inactive,
O=C(O)C(F)(F)C(F)(F)C(F)(F)C(F)(F)C(F)(F)C(F)(F)C(F)(F)C(F)(F)Cl,inactive,
OCC(F)(F)C(F)(F)C(F)(F)C(F)(F)C(F)(F)C(F)F,inactive,
